# Source: PubChem BioAssay (NCATS)
# Values without a mark were called inactive. Inconclusive results are not listed. Activity calls are given as the source filed them. Calls follow the shape of the dose curve; as a rule, active = well fitted curve in the direction sought with a large enough effect; inconclusive = small, poorly fitted or top-dose-only effect, or another doubt; inactive = no such curve, though single readings can be large; an effect the other way counts as inactive or inconclusive.
# Biological target: Tyrosine-protein kinase Yes (Homo sapiens) (UniProt P07947)
# Sequence (P07947 whole entry, looked up): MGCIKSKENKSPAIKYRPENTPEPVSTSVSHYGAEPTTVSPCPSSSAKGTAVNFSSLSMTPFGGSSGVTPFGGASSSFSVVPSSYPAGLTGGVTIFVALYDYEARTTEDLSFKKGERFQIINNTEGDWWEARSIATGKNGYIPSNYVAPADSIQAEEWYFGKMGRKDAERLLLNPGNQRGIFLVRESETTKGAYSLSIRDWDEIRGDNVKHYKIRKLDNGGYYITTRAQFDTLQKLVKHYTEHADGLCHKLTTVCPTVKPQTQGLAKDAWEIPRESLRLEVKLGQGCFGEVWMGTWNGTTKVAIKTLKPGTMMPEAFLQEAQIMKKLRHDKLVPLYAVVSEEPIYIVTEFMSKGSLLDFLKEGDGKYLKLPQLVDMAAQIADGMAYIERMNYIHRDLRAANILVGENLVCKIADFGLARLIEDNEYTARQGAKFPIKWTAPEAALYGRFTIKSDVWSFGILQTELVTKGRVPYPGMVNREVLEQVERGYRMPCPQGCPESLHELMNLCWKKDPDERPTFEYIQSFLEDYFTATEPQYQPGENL
# Assay: qHTS for small molecule inhibitors of Yes1 kinase: Primary Screen (AID 686947); also: nearly all actives have a fitted effect of over 60% in size; also: potency is read from the fitted curve at half-maximal effect;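 as to activity change, negative = inhibition: plate controls were DMSO with enzyme for no effect and no-enzyme DMSO wells for full effect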
# Conditions: Yes1 kinase biochemical qHTS inhibition; series mostly up to 76.9 µM; activity change, negative = inhibition: at the top concentration
# In short: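 In this qHTS format, inhibition is expressed relative to DMSO controls with enzyme (maximum) and without enzyme (minimum). The 60 min room-temperature reaction uses 0.1 mM ATP, with ADP detected by luminescence.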
Structure (SMILES),Potency,"activity change, negative = inhibition [%]"
Cc1cc2c(C(C)C)c(O)c(O)c(C=O)c2c(O)c1-c1c(C)cc2c(C(C)C)c(O)c(O)c(C=O)c2c1O,30.7 µM (active),
C[C@@H]1[C@@H](C(=O)C[C@H]2O[C@@H]3O[C@]4(C)CC[C@@H]5[C@H](C)CC[C@@H]([C@H]2C)[C@@]35OO4)O[C@@H]2O[C@]3(C)CC[C@H]4[C@H](C)CC[C@@H]1[C@@]24OO3,,-0.401
COC[C@H]1OC(=O)c2coc3c2[C@@]1(C)C1=C(C3=O)C2CCC(=O)[C@@]2(C)C[C@H]1OC(C)=O (stereo not given in full),,0.305
CCCCC/C=C\C/C=C\C/C=C\C/C=C\CCCC(=O)NC1CC1,,7.98
CN(C)CCN(C)CCc1ccc(Cl)c(Cl)c1,,11.1

# Tested on: not listed separately
# Assay: qHTS for small molecule inhibitors of Yes1 kinase: Counter Assay (AID 686950);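 also: no kinase present so only ADP-Glo detection of a fixed ADP amount is tested; luminescence from ADP-Glo reporting ADP in a fixed ATP and ADP mixture; 0% = DMSO wells with ATP plus ADP and -100% = ATP-only wells without ADP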
# Conditions: series mostly up to 76.9 µM; activity change, negative = inhibition: at the top concentration
# In short: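 No kinase present; 0.08 mM ATP + 0.02 mM ADP in 50 mM Tris pH 7.5, 10 mM MgCl2, 150 mM NaCl, 1 mM DTT; 20 min compound preincubation, 60 min RT, ADP-Glo luminescence, normalized to ATP/ADP (max) and ATP-only (min).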
row,Structure (SMILES),"activity change, negative = inhibition [%]"
1,C[C@@H]1[C@@H](C(=O)C[C@H]2O[C@@H]3O[C@]4(C)CC[C@@H]5[C@H](C)CC[C@@H]([C@H]2C)[C@@]35OO4)O[C@@H]2O[C@]3(C)CC[C@H]4[C@H](C)CC[C@@H]1[C@@]24OO3,-7.28
2,COC[C@H]1OC(=O)c2coc3c2[C@@]1(C)C1=C(C3=O)C2CCC(=O)[C@@]2(C)C[C@H]1OC(C)=O (stereo not given in full),3.4
3,CNC(=O)N1N=C(c2ccc(N)cc2)c2cc3c(cc2CC1C)OCO3 (stereo not given),0.304
4,CCCCC/C=C\C/C=C\C/C=C\C/C=C\CCCC(=O)NC1CC1,0.506
5,CNC(=O)c1ccc(N2C(=S)N(c3ccc(C#N)c(C(F)(F)F)c3)C(=O)C23CCC3)cc1F,-2.93
6,CN(C)CCN(C)CCc1ccc(Cl)c(Cl)c1,5.9
7,CC(O)(CS(=O)(=O)c1ccc(F)cc1)C(=O)Nc1ccc(C#N)c(C(F)(F)F)c1 (stereo not given),-1.36
8,O=C(O)C(=O)c1cn(Cc2ccccc2)c2ccc(-c3ccc(OC(F)(F)F)cc3)cc12,2.22
9,COc1ccc(C(=O)c2c(C)n(CCN3CCOCC3)c3ccccc23)cc1,0.936

# Biological target: Arylsulfatase A (Homo sapiens) (UniProt P15289)
# Sequence (P15289 whole entry, looked up): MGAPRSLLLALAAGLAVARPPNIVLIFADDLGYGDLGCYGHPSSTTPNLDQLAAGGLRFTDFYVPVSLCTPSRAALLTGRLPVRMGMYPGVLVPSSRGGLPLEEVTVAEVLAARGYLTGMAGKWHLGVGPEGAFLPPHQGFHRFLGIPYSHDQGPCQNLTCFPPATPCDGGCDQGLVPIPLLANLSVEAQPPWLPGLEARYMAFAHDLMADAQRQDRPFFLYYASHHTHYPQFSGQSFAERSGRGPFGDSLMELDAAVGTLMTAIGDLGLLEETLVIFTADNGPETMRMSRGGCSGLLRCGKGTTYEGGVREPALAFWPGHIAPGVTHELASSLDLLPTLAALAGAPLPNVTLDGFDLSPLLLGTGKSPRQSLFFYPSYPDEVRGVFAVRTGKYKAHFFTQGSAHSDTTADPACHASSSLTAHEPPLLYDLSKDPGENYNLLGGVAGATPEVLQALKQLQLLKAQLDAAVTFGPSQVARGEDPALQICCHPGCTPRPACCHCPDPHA
# Assay: qHTS screen for enhancers of Arylsulfatase A (ASA1): LOPAC Validation Assay (AID 720538); also: potency is read from the fitted curve at half-maximal effect; as to activity change, positive = activation: 0% is about no effect
# Conditions: ASA enzyme activity, LOPAC qHTS enhancer assay; series mostly up to 57.5 µM; activity change, positive = activation: at the top concentration; outcome: at the top concentration
# In short: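 Enhancer assay in patient-derived MLD fibroblasts carrying ASA-I179S: 48 h compound exposure at 37 C, then 14 h room-temperature pNCS turnover (0.5 mM final) in lysis buffer. Read by fluorescence at 525/598 nm after NaOH stop.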
Structure (SMILES),"activity change, positive = activation [%]",outcome,Potency
NCC1(CC(=O)O)CCCCC1,5.87,,
CC(C)=CCOc1c2occc2cc2ccc(=O)oc12,,inactive,
N#CC(C#N)=Cc1ccc(O)c(O)c1,,inactive,
O=c1[nH]c2ccccc2n1CCCN1CCC(n2c(=O)[nH]c3cc(Cl)ccc32)CC1,-24.5,,
C[C@]12CC[C@@H]3c4ccc(O)cc4C[C@@H](CCCCCCCCCS(=O)CCCC(F)(F)C(F)(F)F)[C@H]3[C@@H]1CC[C@@H]2O (stereo not given in full),,inactive; inhibitor; fitted 4.7755 uM,
CC(=O)[C@H]1CC[C@H]2[C@@H]3CC[C@H]4C[C@H](O)CC[C@]4(C)[C@H]3C(=O)C[C@]12C,7.36,,
CNCCC(Oc1ccc(C(F)(F)F)cc1)c1ccccc1 (stereo not given),-13.7,,
Cc1cc2c(C(C)C)c(O)c(O)c(C=O)c2c(O)c1-c1c(C)cc2c(C(C)C)c(O)c(O)c(C=O)c2c1O,,,19 µM (active)
COc1ccc(Cc2nccc3cc(OC)c(OC)cc23)cc1OC,20.9,,
c1ccc(C2CC2)c(OCC2=NCCN2)c1,-15.7,,
CC[C@@H](CO)NC(=O)[C@@H]1C=C2c3cccc4c3c(cn4C)C[C@H]2N(C)C1,-425,,
O=C1NCN(c2ccccc2)C12CCN(CC1COc3ccccc3O1)CC2 (stereo not given),,,3.01 µM (active)
O=NN(CCCl)C(=O)NCCCl,-39.4,,
c1ccc2c(c1)OCC(C1=NCCN1)O2 (stereo not given),,inactive,
COc1ccccc1N1CCNCC1,-15.6,,
CCC1(C2=NCCN2)Cc2ccccc2O1 (stereo not given),,inactive,
CCCN1CCC[C@@H]2Cc3nc(N)ncc3C[C@H]21,,inactive,
COC[C@H]1OC(=O)c2coc3c2[C@@]1(C)C1=C(C3=O)C2CCC(=O)[C@@]2(C)C[C@H]1OC(C)=O (stereo not given in full),-42.1,,
Cc1cccc(C)c1NC(=O)CN1CCCC1=O,11.3,,
CC(CCc1ccccc1)NC(C)C(O)c1ccc(O)cc1 (stereo not given),,inactive,
NN=C(N)N,,,inactive
NCC(CC(=O)O)c1ccc(Cl)cc1 (stereo not given),-17.6,,
CN1C[C@H](CNC(=O)OCc2ccccc2)C[C@@H]2c3cccc4c3c(cn4C)C[C@H]21,-7.9,,
CC[C@@H](CO)NC(=O)[C@@H]1C=C2c3cccc4[nH]cc(c34)C[C@H]2N(C)C1,-87.2,,
Cc1ccc(S(=O)(=O)N[C@@H](CCCCN)C(=O)CCl)cc1,,,3.01 µM (active)
CCCN1CCC[C@@H]2Cc3[nH]ncc3C[C@H]21,14.3,,
